What is called inhibition is the share of the control response that was lost under treatment.

The text below walks through data of PubChem BioAssay.

For part of these data: Results with a measured potency or affinity are listed apart. Active and inactive are the calls of the source.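 How the source made its calls, unless noted: active means primary screen activator hit with a dose response curve and TRPC4 channel activation at any tested dose; inactive means no activation, no dose response, or not a primary hit.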

Assay [1] has as its system TRPC4 beta (transient receptor potential cation channel C4), mouse. The assay is described as follows: activators of mouse TRPC4 channel, confirmation, cell-based, Fluo4 calcium, HEK293 TRPC4beta/mu-opioid, duplicates, 10 µM (AID 2426;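 active means fluorescence ratio normalized to control raised more than 50% in primary screen plus both repeat runs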). Particulars: Fluo4 calcium fluorescence, at 10 µM; hits give high values.
Assay [2] concerns transient receptor potential cation channel C4 beta (TRPC4), mouse. The assay is described as follows: activators of mouse TRPC4 channel, confirmation, cell-based, second round, Fluo4, HEK293 TRPC4beta/mu-opioid, 1 µM (AID 2461;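 active means primary screen active and over 50% activation in each of two duplicate runs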). Particulars: Fluo4 calcium fluorescence, at 1 µM; hits give high values.
The subject of assay [3] is TRPC4 (transient receptor potential cation channel C4 beta), mouse. The assay is described as follows: positive allosteric modulators of mouse TRPC4, confirmation, cell-based, second round, Fluo-4, HEK293 TRPC4beta/mu-opioid, 1 µM (AID 2554;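 active means primary screen hit whose fluorescence ratio, in both repeats, exceeds the weak agonist control mean by 3 SD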). Particulars: DAMGO EC20, Fluo-4 calcium flux, at 1 µM; hits give high values. (In general: Calcium assays in cells follow changes in intracellular calcium, usually with a dye or a luminescent sensor.)

Assay [4] has as its system TRPC4 beta (transient receptor potential cation channel C4), mouse. The assay is described as follows: positive allosteric modulators of mouse TRPC4, confirmation, cell-based, Fluo-4, HEK293 TRPC4beta/mu-opioid (AID 2555;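 active means primary screen hit whose calcium fluorescence ratio, in both repeats, exceeds the weak agonist control mean by 3 SD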). Conditions: DAMGO EC20, Fluo-4 calcium flux, at 10 µM; hits give high values.
Assay [5] concerns the target Short transient receptor potential channel 4 (Mus musculus) (UniProt Q9QUQ5). The assay is described as follows: inhibitors of mouse TRPC4 channel, confirmation, cell-based, Fluo4, HEK293 TRPC4beta/mu-opioid (AID 2636;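 active means calcium signal cut by more than 3 SD below the full-agonist control yet still positive, in both repeats and the earlier primary screen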). Conditions: DAMGO, Fluo4 calcium flux, at 10 µM; hits give high values.
For assay [6] the target is unchanged. The assay is described as follows: inhibitors of mouse TRPC4 channel, confirmation, cell-based, second round, Fluo4, HEK293 TRPC4beta/mu-opioid, 1 µM (AID 2637;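 active means calcium signal ratio cut to more than 3 SD under the fully stimulated control mean yet still positive, in both repeats and the primary screen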;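 on inhibition: percent of integrated ratio relative to wells lacking test compound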). Particulars: Fluo4 calcium flux, DAMGO, at 1 µM; hits give high values.
For assay [7] the target is unchanged. The assay is described as follows: mouse TRPC4 channel activators, dose response, cell-based, HEK293 TRPC4/mu-opioid, Fluo-4 calcium (AID 434937).
Assay [8] shares this target. The assay is described as follows: TRPC4 positive allosteric modulators, dose response, cell-based, HEK293 TRPC4/mu-opioid, Fluo-4 calcium, EC20 DAMGO (AID 434941;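 active means earlier screen potentiator hit that boosts the TRPC4 ion channel at some dose, with a dose response; inactive means no potentiation, no dose response, or not a prior hit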;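 further: calcium entry triggered by an EC20 dose of DAMGO at the co-expressed mu-opioid receptor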).
Assay [9] concerns the target Short transient receptor potential channel 6 (Mus musculus) (UniProt Q61143). The assay is described as follows: inhibition of mouse TRPC6 channel, confirmation, selectivity assay for TRPC4 inhibitor project, cell-based, HEK293, membrane potential dye, duplicate (AID 434948;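 active means active in primary screen and both duplicates, each dropping signal beyond three positive-control SD with fluorescence still positive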). Conditions: HEK293 TRPC6, membrane potential dye fluorescence, at 10 µM, stimulated with maximal-effect acetylcholine; hits give high values.

For assay [10] the target is unchanged. The assay is described as follows: activation of mouse TRPC6 channel, confirmation, selectivity assay for TRPC4 activator project, cell-based, HEK293, membrane potential dye, duplicate (AID 434950;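 active means membrane potential signal rise above negative control mean plus 3 SD in both duplicates, also active in the earlier TRPC4 screen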). Conditions: HEK293 TRPC6, membrane potential fluorescence, at 10 µM; hits give high values.
The target is the same in assay [11]. The assay is described as follows: TRPC6 potentiation by TRPC4 potentiator hits, confirmation, selectivity assay for TRPC4 potentiator project, HEK293 cells, membrane potential dye, duplicate (AID 434952;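 active means compound raising the membrane signal above positive-control mean plus 3 SD in both repeats, and a primary screen hit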). Conditions: HEK293 TRPC6, membrane potential dye fluorescence, at 10 µM, maximal acetylcholine added after compound; hits give high values.
In assay [12] the target is Short transient receptor potential channel 4 (Mus musculus) (UniProt Q9QUQ5). The assay is described as follows: calcium flux activators in TRPC4/5HT1a cells, counter-screen for TRPC4 activator project, cell-based, second counter screen, HEK293 TRPC4/5HT1a, Fluo-4 (AID 434977;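 active means calcium signal rise above buffer-control mean plus 5 SD in both duplicates, and also a hit in the primary screen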). Conditions: Fluo-4 calcium flux, at 10 µM; hits give high values.
Chain of Short transient receptor potential channel 4 (Mus musculus) (Q9QUQ5 whole entry, looked up): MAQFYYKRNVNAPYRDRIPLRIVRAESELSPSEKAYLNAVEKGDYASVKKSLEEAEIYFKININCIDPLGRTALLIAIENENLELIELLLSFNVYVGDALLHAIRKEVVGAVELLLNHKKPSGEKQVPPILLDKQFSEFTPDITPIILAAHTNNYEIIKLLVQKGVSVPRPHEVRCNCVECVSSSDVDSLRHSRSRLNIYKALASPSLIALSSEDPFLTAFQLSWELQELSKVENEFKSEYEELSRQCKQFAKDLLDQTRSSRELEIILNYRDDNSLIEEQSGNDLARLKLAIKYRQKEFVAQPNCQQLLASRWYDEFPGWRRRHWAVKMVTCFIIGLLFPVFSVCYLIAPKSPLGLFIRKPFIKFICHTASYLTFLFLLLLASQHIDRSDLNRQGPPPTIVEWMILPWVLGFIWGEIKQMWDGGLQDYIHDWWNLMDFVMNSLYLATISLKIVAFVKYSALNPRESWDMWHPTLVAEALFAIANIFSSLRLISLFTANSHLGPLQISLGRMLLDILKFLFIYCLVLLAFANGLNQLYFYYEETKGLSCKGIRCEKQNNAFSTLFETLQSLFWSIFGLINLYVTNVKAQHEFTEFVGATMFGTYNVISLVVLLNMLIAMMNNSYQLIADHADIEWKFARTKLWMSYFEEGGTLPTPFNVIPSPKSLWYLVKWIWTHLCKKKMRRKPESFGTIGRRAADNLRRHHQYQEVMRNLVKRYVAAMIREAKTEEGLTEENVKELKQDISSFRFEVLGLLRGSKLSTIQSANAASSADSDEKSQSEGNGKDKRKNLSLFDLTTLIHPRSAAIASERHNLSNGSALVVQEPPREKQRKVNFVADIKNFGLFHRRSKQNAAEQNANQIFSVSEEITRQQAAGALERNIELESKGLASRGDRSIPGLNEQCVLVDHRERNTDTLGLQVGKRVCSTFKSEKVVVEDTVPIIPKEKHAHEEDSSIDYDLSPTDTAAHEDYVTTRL
Assay [13] in a line: calcium flux inhibitors in TRPC4/5HT1a cells, confirmation, counter-screen for TRPC4 inhibitor project, cell-based, second counter screen, HEK293 TRPC4/5HT1a, Fluo-4 (AID 434978;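 active means primary screen active whose calcium signal fell more than 3 SD beyond the full-serotonin control mean in both duplicate plates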;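 on outcome: serotonin given first at submaximal then at maximal dose after compound preincubation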). Particulars: Fluo-4 calcium flux, at 10 µM, serotonin added to trigger calcium flux; hits give high values.
In assay [14] the test system is TRPC4 (mouse), co-expressed with 5HT1a in HEK293. The assay is described as follows: calcium flux potentiators in TRPC4/5HT1a cells, confirmation, counter-screen for TRPC4 potentiator project, cell-based, second counter screen, HEK293 TRPC4/5HT1a, Fluo-4 (AID 434979;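 active means signal rise over 3 SD above mean of control wells given weak agonist, in both repeats and first screen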). Particulars: Fluo-4 calcium flux, at 10 µM, serotonin added at its EC20 dose; hits give high values.

A short description of assay [15]: calcium flux activation in mu-opioid HEK293 cells, confirmation, counter-screen for TRPC4 activator project, cell-based, HEK293 mu-opioid receptor line (AID 449723;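 active means hit in primary screen, with calcium signal over 5 SD above buffer well mean in both duplicates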;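 further: counter screen cells carry the mu-opioid receptor alone and lack TRPC4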). Conditions: Fluo-4 calcium fluorescence, at 10 µM; hits give high values.
A short description of assay [16]: calcium flux enhancement in mu-opioid HEK293 cells, confirmation, counter-screen for TRPC4 allosteric potentiator project, cell-based, HEK293 mu-opioid receptor line (AID 449724;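 active means calcium signal rise more than 3 SD above the low-dose agonist control mean, in both duplicate plates and the primary screen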;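 further: HEK293 cells carrying mu-opioid receptor only with no TRPC4 channel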). Conditions: Fluo-4 calcium flux, at 10 µM, compound added before EC20 DAMGO stimulus; hits give high values.

Chain of Short transient receptor potential channel 6 (Mus musculus) (Q61143 whole entry, looked up): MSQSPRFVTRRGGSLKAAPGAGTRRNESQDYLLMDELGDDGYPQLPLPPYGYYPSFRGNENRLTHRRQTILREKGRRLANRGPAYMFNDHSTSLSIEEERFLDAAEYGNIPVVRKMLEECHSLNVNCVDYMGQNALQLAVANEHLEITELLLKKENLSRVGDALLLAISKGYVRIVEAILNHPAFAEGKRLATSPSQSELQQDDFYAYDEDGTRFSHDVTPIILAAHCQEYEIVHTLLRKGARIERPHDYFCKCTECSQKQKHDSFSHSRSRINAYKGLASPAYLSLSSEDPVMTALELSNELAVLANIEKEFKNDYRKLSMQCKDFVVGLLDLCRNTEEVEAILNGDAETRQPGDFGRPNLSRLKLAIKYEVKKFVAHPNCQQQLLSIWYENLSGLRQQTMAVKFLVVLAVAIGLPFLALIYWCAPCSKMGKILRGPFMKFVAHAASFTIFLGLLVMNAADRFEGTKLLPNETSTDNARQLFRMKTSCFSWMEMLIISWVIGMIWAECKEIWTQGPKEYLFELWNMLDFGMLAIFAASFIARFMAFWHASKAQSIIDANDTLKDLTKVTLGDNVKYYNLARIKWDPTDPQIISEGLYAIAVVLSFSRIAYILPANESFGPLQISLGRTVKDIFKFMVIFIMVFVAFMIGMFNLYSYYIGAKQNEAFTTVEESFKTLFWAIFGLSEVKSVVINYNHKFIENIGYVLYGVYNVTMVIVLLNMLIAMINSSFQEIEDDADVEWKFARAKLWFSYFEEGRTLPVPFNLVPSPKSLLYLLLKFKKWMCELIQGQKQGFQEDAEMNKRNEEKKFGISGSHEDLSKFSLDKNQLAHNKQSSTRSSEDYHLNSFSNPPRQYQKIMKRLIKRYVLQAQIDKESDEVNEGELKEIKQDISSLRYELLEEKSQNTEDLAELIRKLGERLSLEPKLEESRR

Regarding `CCCCNc1nc(-c2ccccc2)c(C(=O)OCC)cc1C#N`, the result in [1], in [2], in assay [3], in assay [4], in assay [6] and in assay [7] was inactive. Besides, the result in assay [8], in assay [9], in assay [10], in assay [11], in assay [12] and in [14] was inactive. For the same compound, the result in [15] and in [16] was inactive. The inhibition in assay [5] was 94% (active); in assay [13] it was 15% (active).
Regarding `CC(COc1ccccc1)N1CCC(CO)(Cc2ccccc2)CC1` (stereo not given), the result in assay [1], in assay [2], in assay [3], in assay [4], in assay [6] and in assay [7] was inactive. Further, the outcome in assay [8], in assay [9], in assay [10], in [11], in assay [12] and in assay [14] was inactive. In addition, the result in [15] and in assay [16] was inactive. Also, the inhibition was 96% (active) in [5] and 22.9% (active) in [13].
Take `O=C(Nc1ccccc1N1CCN(C(=O)c2ccc(Cl)cc2)CC1)c1cccc([N+](=O)[O-])c1`: the result in assay [1], in [2], in assay [3], in [4], in assay [7] and in assay [8] was inactive. Besides, the result in [9], in [10], in assay [11], in [12], in assay [14] and in assay [15] was inactive. In addition, the outcome in [16] was inactive. The inhibition in [5] was 81% (active); in assay [6], 52% (active); in [13], 36.6% (active).
For `COc1cccc(O)c1CN1CCCC(C(=O)c2cccc(C(F)(F)F)c2)C1` (stereo not given), the outcome in assay [1], in assay [2], in assay [3], in assay [4], in [6] and in assay [7] was inactive. Moreover, the outcome in assay [8], in assay [9], in assay [10], in assay [11], in assay [12] and in [14] was inactive. Moreover, the outcome in assay [15] and in assay [16] was inactive. For the same compound, the inhibition in assay [5] is 70% (active); in assay [13] it was 34.3% (active).
In the case of `COCCn1c(SCc2cccc([N+](=O)[O-])c2)nc2ccccc2c1=O`, the outcome in assay [1], in assay [2], in [3], in assay [4], in [7] and in assay [8] was inactive. Moreover, the compound was called inactive in [9], in assay [10], in assay [11], in assay [12], in assay [14] and in assay [15]. In addition, the outcome in [16] was inactive. Besides, the inhibition in assay [5] is 94% (active); in [6], 45% (active); in assay [13], 20.4% (active).
For the compound `COc1cc2c(cc1OC)C(C)N(CCc1ccc(Cl)cc1)CC2` (stereo not given), the outcome in assay [1], in assay [2], in assay [3], in assay [4], in [6] and in assay [7] was inactive. For the same compound, the result in assay [8], in assay [9], in assay [10], in assay [11], in [12] and in [13] was inactive. The outcome in assay [14], in assay [15] and in assay [16] was inactive. Also, the inhibition in assay [5] is 75% (active).
`COc1cc(CNCCc2ccc(F)cc2)ccc1OCc1ccc(Cl)nc1`: the outcome in assay [1], in assay [2], in assay [3], in assay [4], in assay [6] and in assay [7] was inactive. Also, the outcome in assay [8], in assay [10], in [11], in assay [12], in assay [13] and in assay [14] was inactive. For the same compound, the outcome in assay [15] and in assay [16] was inactive. Further, the inhibition is 84% (active) in assay [5] and 40.5% (active) in assay [9].
As to `Cn1c(NCc2ccccc2O)nc2ccccc21`, the outcome in [1], in [2], in assay [3], in assay [4], in assay [6] and in [7] was inactive. Further, the outcome in assay [8], in [9], in assay [10], in assay [11], in assay [12] and in assay [13] was inactive. Also, the outcome in assay [14], in [15] and in assay [16] was inactive. The inhibition in assay [5] was 62% (active).
For `C=CCN(CC(O)c1cccc([N+](=O)[O-])c1)C(C)CCc1ccccc1` (stereo not given), the outcome in assay [1], in [2], in [3], in assay [4], in assay [6] and in assay [7] was inactive. The result in assay [8], in assay [9], in assay [10], in assay [11], in [12] and in assay [14] was inactive. Moreover, the outcome in assay [15] and in [16] was inactive. In addition, the inhibition in assay [5] is 79% (active); in assay [13] it was 25.6% (active).
As to `O=C1Nc2cc(C(=O)NCCCN3CCOCC3)ccc2S/C1=C/c1ccccc1F`, the outcome in assay [1], in [2], in assay [3], in assay [4], in assay [5] and in assay [6] was inactive. Also, the result in [7], in assay [8], in assay [9], in assay [10], in [11] and in assay [12] was inactive. The result in assay [13], in assay [14], in [15] and in [16] was inactive.
On to `Cc1ccc(OCC(COCc2ccccc2)NC(C)C)cc1` (stereo not given), for which the result in assay [1], in [2], in [3], in [4], in [6] and in assay [7] was inactive. The outcome in assay [8], in [10], in assay [11], in assay [12], in assay [14] and in [15] was inactive. Also, the result in assay [16] was inactive. Moreover, the inhibition is 85% (active) in [5], 5% (active) in [9] and 42.1% (active) in assay [13].
Take `OCCNCc1cc(Br)ccc1OCc1ccc(F)cc1`: the outcome in assay [1], in [2], in [3], in assay [4], in assay [7] and in assay [8] was inactive. For the same compound, the call in assay [9], in assay [10], in assay [11], in assay [12], in assay [14] and in assay [15] was inactive. The result in assay [16] was inactive. The inhibition in [5] is 94% (active); in [6], 45% (active); in assay [13], 21.1% (active).
For the compound `CCCn1c(NC(=O)c2cccc(S(=O)(=O)N3CCCC3)c2)nc2ccccc21`, the result in assay [1], in [2], in assay [6], in assay [7], in [8] and in assay [9] was inactive. For the same compound, the compound was classed as inactive in assay [10], in [11], in assay [12], in assay [13], in assay [15] and in assay [16]. The potentiation in assay [3] is 11% (active); in assay [4], 64% (active); in assay [14] it was 24.4% (active). Further, in assay [5], the inhibition is 87% (active).
`CC(=O)C1=C(O)C(=O)N(Cc2ccccc2)C1c1ccc([N+](=O)[O-])cc1` (stereo not given): the result in assay [1], in [2], in assay [3], in assay [4], in [7] and in [8] was inactive. Besides, the result in [9], in assay [10], in assay [11], in assay [12], in assay [14] and in assay [15] was inactive. The result in assay [16] was inactive. For the same compound, the inhibition in assay [5] was 95% (active); in [6], 61% (active); in [13], 34.5% (active).
Consider `Cc1nn(-c2cccc(Cl)c2)c2nc(C(F)(F)F)[nH]c(=O)c12`, for which the result in assay [1], in assay [2], in assay [3], in assay [4], in assay [7] and in assay [8] was inactive. Moreover, the result in assay [9], in assay [10], in assay [11], in assay [12], in assay [14] and in assay [15] was inactive. Further, the outcome in assay [16] was inactive. For the same compound, the values for the inhibition in [5], in assay [6] and in assay [13] were 95% (active), 56% (active) and 34.8% (active), respectively.
